A selection: hits, their analogues and other compounds. The true share with any hit is near 2.2%.
Efflux pump mplx = inhibitors of Candida efflux pumps in yeast, primary screen, S. cerevisiae, Nile Red, multiplex. 330,000 compounds, 0.44% hits. inhibition, % at 10 µM. S. cerevisiae Candida pump triplex. AID 485275, 2010;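 active = plate passing quality check with inhibition over a set limit, or well fluorescence over plate mean plus 4 SD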;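 note: Nile Red retained in pooled yeast measured as flow cytometry median fluorescence; higher means more Nile Red kept so more efflux inhibition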
SKN-1 inh = suppressors of acrylamide-induced Pgst-4::GFP reporter in worms, primary screen, SKN-1 inhibitor project, whole organism, uHTS, GFP/RFP fluorescence ratio, strain VP596 | AID 624304, 2012 | 360,000 compounds, 0.49% hits | C. elegans VP596 Pgst-4::GFP/RFP ratio, 24 h | inhibition, % at 21.8 µM;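 active = interference check ratio from 0.5 to 1.5 plus GFP to RFP signal ratio inhibition reaching or exceeding a fixed threshold, cut at about 30% in these data, passing the limit was not always enough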
HGIII-sPLA2 inh = human group III sPLA2 inhibitors, primary screen, biochemical, QFRET, BODIPY PC-A2 liposome substrate; 370,000 compounds, 0.56% hits; Group 3 secretory phospholipase A2 (Homo sapiens), Q9NZ20; inhibition, % at 12.2 µM; QFRET BODIPY PC-A2 liposome hydrolysis, fluorescence; AID 743126, 2013;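 active = inhibition above mean plus 3 SD of compounds lying within the high and low control bounds, cut at about 19% in these data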
Target sequence (Q9NZ20 whole entry, looked up): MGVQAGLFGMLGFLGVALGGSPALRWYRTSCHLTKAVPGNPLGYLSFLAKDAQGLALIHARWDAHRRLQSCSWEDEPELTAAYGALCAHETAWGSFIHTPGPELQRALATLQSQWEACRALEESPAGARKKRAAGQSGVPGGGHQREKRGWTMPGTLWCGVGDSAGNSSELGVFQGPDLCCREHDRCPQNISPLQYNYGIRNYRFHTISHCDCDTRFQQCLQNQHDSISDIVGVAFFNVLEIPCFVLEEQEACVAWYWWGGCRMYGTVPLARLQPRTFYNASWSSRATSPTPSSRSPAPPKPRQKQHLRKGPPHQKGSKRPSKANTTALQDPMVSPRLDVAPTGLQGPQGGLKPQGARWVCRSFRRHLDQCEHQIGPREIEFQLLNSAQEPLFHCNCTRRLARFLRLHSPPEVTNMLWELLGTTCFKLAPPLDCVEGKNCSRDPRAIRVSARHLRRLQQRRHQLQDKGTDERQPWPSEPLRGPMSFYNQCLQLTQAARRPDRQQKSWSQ
SUMO Mot1 rescue = yeast Mot1-301 growth rescue at high temperature, primary screen, SUMOylation pathway inhibitor project, S. cerevisiae, ATP luminescence, 38.5C; S. cerevisiae Mot1-301 growth rescue; percent above DMSO median, 100 means doubled; growth rescue, % at 18.8 µM; 320,000 compounds, 1% hits; AID 2716, 2010;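 active = every valid replicate shows activation above 250% relative to neutral control wells; inactive = the rest, any valid replicate at or below 250%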
Yeast cmpd fluor = flagged as fluorescent in efflux inhibitor counter-screen | shares compounds with Efflux pump mplx | S. cerevisiae AD/pABC3, compound fluorescence, flow cytometry | fluorescence ratio to DMSO, % at 10 µM | 1,700 compounds, 4% hits;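 active = fluorescence ratio to DMSO above its plate's cutoff, the plate mean ratio plus 5 SD, cut at about 210% in these data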;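 note: unstained yeast with no Nile Red so the signal is compound autofluorescence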
Mdr1 pump inh = inhibitors of Candida albicans Mdr1 efflux, confirmation, flow cytometry, singleplex, Cherry Pick1 set; S. cerevisiae AD/CaMDR1, Nile Red efflux; shares compounds with Efflux pump mplx; 1,700 compounds, 1% hits; inhibition, % at 10 µM; in the data active = inhibition above about 26%;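 note: higher means more Nile Red retained so more efflux inhibition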
Cdr2 pump inh = inhibitors of Candida albicans Cdr2 efflux pump, confirmation, S. cerevisiae AD/CaCDR2, flow cytometry, cherry pick 1, singleplex; shares compounds with Efflux pump mplx; Nile Red retention; Nile Red retention ratio vs DMSO, % at 10 µM; 1,700 compounds, 4% hits; AID 588520, 2011; in the data active = Nile Red retention ratio vs DMSO above about 190%;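 note: higher ratio means more blocking of Cdr2 efflux of the dye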
Cdr1 pump inh = inhibitors of Candida albicans Cdr1 efflux pump, confirmation, S. cerevisiae AD/CaCDR1, flow cytometry, cherry pick 1, singleplex. shares compounds with Efflux pump mplx. Nile Red efflux. inhibition, % at 10 µM. 1,700 compounds, 1% hits;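 active = inhibition above the screen-wide mean plus twice its standard deviation, cut at about 32% in these data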
Each line names hits and unclear results; the compound was inactive in the other large screens (follow-up assays come after a bar, where shown).

Fc1ccc(-c2csc3[n+]2CCS3)cc1	Efflux pump mplx 3.0 | Yeast cmpd fluor inactive | Mdr1 pump inh inactive | Cdr2 pump inh inactive | Cdr1 pump inh inactive
CC(C)(C)C(CCl)C(=O)NN=C(c1ccccc1)c1ccccc1 (configuration not stated)	none
CC1(C)C(=O)Nc2ccccc2N1C(=O)COC(=O)Cc1ccc(Cl)c(Cl)c1	none
O=C1C(=Cc2cccc(Cl)c2)Cc2ccccc21	none (no result: Efflux pump mplx, SUMO Mot1 rescue)
Cc1ccc2c(c1)N(C)/C(=C/c1cccc[n+]1C)S2	Efflux pump mplx 1.2 | Yeast cmpd fluor inactive | Mdr1 pump inh inactive | Cdr2 pump inh inactive | Cdr1 pump inh inactive
COc1cc2c3c(cccc3c1)C(=O)N(CCN1CCCC1)C2=O	none (no result: Efflux pump mplx, SUMO Mot1 rescue)
COC(=O)c1ccc(CSc2nnc(-c3ccccc3)n2C)o1	none
COC(=O)CN1C(=S)N(c2ccc(Cl)cc2)C(=O)C1CC(=O)Nc1ccc(Cl)cc1 (configuration not stated)	Efflux pump mplx 0.5 | Yeast cmpd fluor inactive | Mdr1 pump inh inactive | Cdr2 pump inh inactive | Cdr1 pump inh inactive
Cc1ccc2nc(N(CCN(C)C)C(=O)c3ccc4c(c3)OCCO4)sc2c1	none
O=C(c1ccc([N+](=O)[O-])cc1[N+](=O)[O-])N1CCc2ccccc21	none
CCN(CC)c1ccc(/C=C2\CCC(/C=N/NC(=O)c3ccc(=O)n(C)c3)=C2N2CCOCC2)cc1	Efflux pump mplx 1.0 | Yeast cmpd fluor inactive | Mdr1 pump inh inactive | Cdr2 pump inh inactive | Cdr1 pump inh inactive
O=C(CSc1ncccc1C(=O)O)NC12CC3CC(CC(C3)C1)C2	Efflux pump mplx 0.5 | Yeast cmpd fluor inactive | Mdr1 pump inh inactive | Cdr2 pump inh inactive | Cdr1 pump inh inactive
Cc1cc(O)c(N)c(C)c1Cl	Efflux pump mplx 0.8 | Yeast cmpd fluor inactive | Mdr1 pump inh inactive | Cdr2 pump inh inactive | Cdr1 pump inh inactive
Cc1ccc(C(=O)CNc2ccc(Br)cc2)cc1	none
CC1(C(=O)NCc2ccccn2)CCN1C(=O)Cc1ccc(Cl)cc1Cl (configuration not stated)	none (no result: Efflux pump mplx, SUMO Mot1 rescue)
CC(=O)c1ccc(OC(=O)COc2ccccc2Cl)cc1	none
COc1ccc(-c2sc3cc(OC)ccc3c2-c2ccc(OCCN3CCCCC3)cc2)cc1	none (no result: Efflux pump mplx, SUMO Mot1 rescue)
COc1ccc(/C=N/NC(=O)c2nc(Cl)c(Cl)c(N)c2Cl)cc1COc1ccc(F)cc1F	Efflux pump mplx 1.0 | Yeast cmpd fluor inactive | Mdr1 pump inh inactive | Cdr2 pump inh inactive | Cdr1 pump inh inactive
Cc1cc(NC(=O)CCC(=O)N(Cc2cccs2)C(C(=O)NC2CCCC2)c2ccccc2)no1 (configuration not stated)	none | Yeast cmpd fluor inactive | Mdr1 pump inh inactive | Cdr2 pump inh inactive | Cdr1 pump inh inactive
CNC(=O)COC(=O)c1ccccc1NC(=O)c1ccco1	Efflux pump mplx 1.2 | Yeast cmpd fluor inactive | Mdr1 pump inh inactive | Cdr2 pump inh inactive | Cdr1 pump inh inactive
COCC(=O)N(C[C@H]1[C@H](c2ccccc2)[C@@H](CO)N1C(=O)NC(C)C)C(C)C	none (no result: Efflux pump mplx, SKN-1 inh, SUMO Mot1 rescue)
Cc1ccsc1-c1nc(C(N)=O)c2[nH]c(=O)n(-c3ccc(Cl)cc3)c2n1	none | Yeast cmpd fluor inactive | Mdr1 pump inh inactive | Cdr2 pump inh inactive | Cdr1 pump inh inactive
COc1ccc([C@H]2[C@H](C(=O)C(C)(C)C)N3N=Cc4ccccc4C3[C@]23N=C(c2ccccc2)OC3=O)cc1 (some centres not stated)	Efflux pump mplx 0.8 | Yeast cmpd fluor inactive | Mdr1 pump inh inactive | Cdr2 pump inh inactive | Cdr1 pump inh inactive
COc1ccc(-n2c(Cc3cccn3C)nnc2SCC(=O)Nc2cccc(F)c2)cc1	none | Yeast cmpd fluor inactive | Mdr1 pump inh inactive | Cdr2 pump inh inactive | Cdr1 pump inh inactive

From PubChem BioAssay
